Measurements reported in the supplement of paper PMC6555819.

Key:
Test in all cases: PBM binding z-score (relative to random genomic background probes); higher = stronger binding; sequences stand for … in GC…GCGATTGACAGCGTAGAATGAAGG
[1] = tested on: FXR:RXRa (NR concentration 270 nM, RXRa partner concentration 90 nM)
Summary of the method: (§1)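 Custom Agilent 4×180K protein-binding microarrays carried double-stranded probes. Their 34-nt variable regions held direct-repeat seeds, single-nucleotide variants, half-site ablations and random human genomic background sequences. Arrays were incubated 1 h with ligand-free nuclear receptor dimers in PBS pH 7.4, 2% milk, 0.02% Triton X-100, 1 mM DTT, 0.2 mg/mL BSA and 0.4 mg/ml salmon testes DNA. Antibodies against each partner (one per run) detected binding, and scanned fluorescence was regression-normalized. Binding z-scores use random background probes as reference.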

[2] = tested on: LXRa:RXRa (NR concentration 270 nM, RXRa partner concentration 90 nM)
Summary of the method: as §1

[3] = tested on: LXRa homodimer (NR concentration 270 nM)
Summary of the method: as §1

[4] = tested on: LXRb:RXRa (NR concentration 270 nM, RXRa partner concentration 90 nM)
Summary of the method: as §1

[5] = tested on: LXRb homodimer (NR concentration 270 nM)
Summary of the method: as §1

[6] = tested on: PPARa:RXRa (NR concentration 270 nM, RXRa partner concentration 90 nM)
Summary of the method: as §1

[7] = tested on: PPARg:RXRa (NR concentration 180 nM, RXRa partner concentration 90 nM)
Summary of the method: as §1

[8] = tested on: PPARg:RXRa 270nM:90nM, anti-RXR (NR concentration 270 nM, RXRa partner concentration 90 nM)
Summary of the method: as §1

[9] = tested on: PPARg:RXRa 30nM:10nM, anti-RXR (NR concentration 30 nM, RXRa partner concentration 10 nM)
Summary of the method: as §1

[10] = tested on: PPARg:RXRa 90nM:30nM, anti-RXR (NR concentration 90 nM, RXRa partner concentration 30 nM)
Summary of the method: as §1

[11] = tested on: PPARg:RXRa DBDmut IVT, anti-RXR (DBD mutation: RXRa K156A/R161A, NR concentration 270 nM, RXRa partner concentration 90 nM)
Summary of the method: as §1

[12] = tested on: PPARg:RXRa IVT, anti-PPARg (NR concentration 270 nM, RXRa partner concentration 90 nM)
Summary of the method: as §1

[13] = tested on: PPARg DBDmut:RXRa IVT, anti-PPARg (DBD mutation: PPARg1 K132A/R137A, NR concentration 270 nM, RXRa partner concentration 90 nM)
Summary of the method: as §1

[14] = tested on: PPARg DBDmut IVT, anti-PPARg (DBD mutation: PPARg1 K132A/R137A, NR concentration 270 nM)
Summary of the method: as §1

[15] = tested on: PPARg homodimer (NR concentration 180 nM)
Summary of the method: as §1

[16] = tested on: PXR:RXRa (NR concentration 270 nM, RXRa partner concentration 90 nM)
Summary of the method: as §1

[17] = tested on: PXR homodimer (NR concentration 270 nM)
Summary of the method: as §1

[18] = tested on: RARa:RXR (NR concentration 270 nM, RXRa partner concentration 90 nM)
Summary of the method: as §1

[19] = tested on: RARa homodimer (NR concentration 270 nM)
Summary of the method: as §1

[20] = tested on: RARb:RXRa (NR concentration 270 nM, RXRa partner concentration 90 nM)
Summary of the method: as §1

| Sequence | PBM binding z-score [1] | PBM binding z-score [2] | PBM binding z-score [3] | PBM binding z-score [4] | PBM binding z-score [5] | PBM binding z-score [6] | PBM binding z-score [7] | PBM binding z-score [8] | PBM binding z-score [9] | PBM binding z-score [10] | PBM binding z-score [11] | PBM binding z-score [12] | PBM binding z-score [13] | PBM binding z-score [14] | PBM binding z-score [15] | PBM binding z-score [16] | PBM binding z-score [17] | PBM binding z-score [18] | PBM binding z-score [19] | PBM binding z-score [20] |
| --- | --- | --- | --- | --- | --- | --- | --- | --- | --- | --- | --- | --- | --- | --- | --- | --- | --- | --- | --- | --- |
| CCAGCTAGGTCAATGGTCAGCTAAAGCAGCTCGC | 2.92 | 2.06 | -0.24 | 1.27 | -0.685 | 3.2 | 5.08 | 5.75 | 3.27 | 5.34 | 4.9 | 4.47 | -0.141 | -0.0695 | 1.28 | 0.737 | -0.176 | 1.49 | -0.163 | 3.73 |
| CAGCCTAGGTCAGGGCAAGTATAGGAGGAACGTT | 2.01 | 1.35 | -0.33 | 0.587 | -1.01 | 2.23 | 1.32 | 1.24 | -0.349 | 0.306 | 1.79 | 2 | -0.618 | -1.17 | 0.755 | 0.56 | -0.274 | 1.19 | -0.273 | 3.7 |
| CGTCAAAGTTCAAGGTAACGTATCAGAAAGCAGC | 5.57 | 5.5 | 2.87 | 3.2 | 1.15 | 4.61 | 4.11 | 5.03 | 1.86 | 3.65 | 1.16 | 2.03 | 0.808 | -0.101 | 2.73 | 4.22 | 3.05 | 3.48 | 1.28 | 4.98 |
| GCTGCTAGGTCAGGTTGGACAGCTAACGGGTACG | 1.1 | 0.591 | -0.119 | 0.0809 | -0.346 | 1.2 | 0.798 | 0.804 | -0.236 | -0.0943 | 2.44 | 2.18 | -0.356 | -0.812 | 0.345 | 0.082 | -0.273 | 0.436 | -0.846 | 3.39 |
| CCTACTGGGCCATCAGGTCACTGATATCAACGTT | 1.21 | 0.856 | 0.277 | 1.45 | -0.523 | 2.54 | 3.22 | 3.98 | 1.37 | 3.37 | 4.97 | 5.45 | -0.0281 | -0.141 | 0.904 | 1.44 | 0.0492 | 1.94 | -0.142 | 2.33 |
| ATCTCTAGGTAACCAACTTCAGTGAATGCCGAAC | 0.38 | 0.07 | 0.43 | 0.199 | 1.07 | 0.378 | 0.531 | 0.519 | 0.321 | 0.666 | 4.05 | 2.98 | 1.39 | 1.39 | 0.412 | -0.17 | 0.34 | 0.0512 | 0.816 | 0.248 |
| CGAACTTGGTCATTGACAGGACAGTGAATAGTAA | 0.086 | -0.0975 | -0.179 | 0.228 | -0.101 | 0.267 | 0.262 | 0.00224 | -0.244 | -0.0611 | 0.617 | 0.897 | 0.111 | 0.232 | 0.209 | 0.0575 | 0.147 | 0.48 | 0.507 | 0.912 |
| CGTCAAAGTTCAAATAAGGTAACGTAAAGCACGC | 7.39 | 6.55 | 4.89 | 4.17 | 3.25 | 4.95 | 4.86 | 5.6 | 2.25 | 4.67 | 0.597 | 2.21 | 0.83 | 1.03 | 4.04 | 5.39 | 5.14 | 4.21 | 2.53 | 5.08 |
